In PubChem BioAssay (Tox21):
Inconclusive results are not listed. The source made the active and inactive calls. Unless noted, the call rests on the fitted dose curve; in most records, active means well fitted curve in the direction sought with a large enough effect in the repeat runs; inconclusive means weak or mixed curves; inactive means no such curve, though single readings can be large; an effect the other way counts as inactive or inconclusive.

Legend:
[1] = qHTS assay to identify small molecule antagonists of the estrogen receptor alpha (ER-alpha) signaling pathway using the BG1 cell line in the presence of 0.1 nM 17-beta-estradiol - cell viability counter screen (AID 1259241); further: on the % scale 0 is the no-effect control and ±100 the full control effect; nearly all actives have a fitted effect of over 40% in size
Procedure, shortened: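 In this screen, hormone-deprived VM7Luc4E2 cells were seeded at 4,000 per well, dosed with compound and 0.1 nM estradiol final, and incubated 22 hr at 37C and 5% CO2; fluorogenic live-cell protease signal reported viability.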

[2] = qHTS assay to identify small molecule antagonists of the androgen receptor (AR) signaling pathway using the MDA cell line in the presence of 0.5 nM R1881 - cell viability counter screen (AID 1259242); further: on the % scale 0 is the no-effect control and ±100 the full control effect; nearly all actives have a fitted effect of over 45% in size
Procedure, shortened: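 R1881 at 0.5 nM final stimulated MDA-kb2 cells during 16 hr compound treatment at 37C. Cytotoxicity read: CellTiter-Fluor fluorescence after 30 min.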

[3] = qHTS assay to identify small molecule HDAC inhibitors (AID 1259364);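 further: wild-type HCT-116 cells with endogenous class I/II HDAC activity; top concentration of the series differs between compounds; on the % scale 0 is the no-effect control and ±100 the full control effect; nearly all actives have a fitted effect of over 45% in size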
Procedure, shortened: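 Relative class I and II HDAC activity is taken from the luminogenic signal in HCT-116 cells, with compound exposure 2 hr and reagent development 30 min at room temperature.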

[4] = qHTS assay to identify small molecule agonists of the sonic hedgehog signaling (Shh) pathway - cell viability counter screen (AID 1259366); further: on the % scale 0 is the no-effect control and ±100 the full control effect; nearly all actives have a fitted effect of over 50% in size
Procedure, shortened: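 In quantitative high-throughput format, 3T3 Gli1-Luc cells were exposed to compounds for 24hr and multiplexed for viability using CellTiter-Fluor, incubated 1hr at 37C before the fluorescence read.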

[5] = qHTS assay to identify small molecule antagonists of the sonic hedgehog signaling (Shh) pathway - cell viability counter screen (AID 1259367); further: on the % scale 0 is the no-effect control and ±100 the full control effect; nearly all actives have a fitted effect of over 55% in size
Procedure, shortened: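 Using CellTiter-Fluor, viability of Gli1-Luc reporter 3T3 cells is read by fluorescence in the wells used for the Shh luciferase assay. Treatment lasts 23 hr with conditioned medium, then reagent 1 hr at 37C.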

[6] = qHTS assay to identify small molecule agonists of the sonic hedgehog signaling (Shh) pathway (AID 1259368; calls by dose curve;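 further: NIH/3T3-derived 3T3Gli1-Luc cells carrying a stable Gli1-driven firefly luciferase reporter; series mostly up to about 92 µM; on the % scale 0 is the no-effect control and ±100 the full control effect; nearly all actives have a fitted effect of over 15% in size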)
Procedure, shortened: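 Mouse fibroblast (NIH/3T3) reporter cells with stably integrated Gli1-Luc were treated 24 hr with compound; firefly luciferase luminescence served as the read-out.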

[7] = qHTS assay to identify small molecule antagonists of the sonic hedgehog signaling (Shh) pathway (AID 1259369; calls by dose curve; further: nearly all actives have a fitted effect of over 45% in size; further: potency means the concentration at half of the fitted maximal effect)
Procedure, shortened: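 Conditioned medium drives Shh signalling in 3T3Gli1-Luc cells; compounds in DMSO co-applied, 24hr at 37 C, then luciferase luminescence.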

[8] = target: Estrogen receptor beta (Homo sapiens) (UniProt Q92731); assay: qHTS assay to identify small molecule agonists of the estrogen receptor beta (ER-beta) signaling pathway (AID 1259377; active means well fitted activation curve with a large enough effect in the signal ratio in the repeat runs, not every such curve was filed as active; the % refers to the signal ratio; further: on the % scale 0 is the no-effect control and ±100 the full control effect)
Chain of Estrogen receptor beta (Homo sapiens) (Q92731 whole entry, looked up): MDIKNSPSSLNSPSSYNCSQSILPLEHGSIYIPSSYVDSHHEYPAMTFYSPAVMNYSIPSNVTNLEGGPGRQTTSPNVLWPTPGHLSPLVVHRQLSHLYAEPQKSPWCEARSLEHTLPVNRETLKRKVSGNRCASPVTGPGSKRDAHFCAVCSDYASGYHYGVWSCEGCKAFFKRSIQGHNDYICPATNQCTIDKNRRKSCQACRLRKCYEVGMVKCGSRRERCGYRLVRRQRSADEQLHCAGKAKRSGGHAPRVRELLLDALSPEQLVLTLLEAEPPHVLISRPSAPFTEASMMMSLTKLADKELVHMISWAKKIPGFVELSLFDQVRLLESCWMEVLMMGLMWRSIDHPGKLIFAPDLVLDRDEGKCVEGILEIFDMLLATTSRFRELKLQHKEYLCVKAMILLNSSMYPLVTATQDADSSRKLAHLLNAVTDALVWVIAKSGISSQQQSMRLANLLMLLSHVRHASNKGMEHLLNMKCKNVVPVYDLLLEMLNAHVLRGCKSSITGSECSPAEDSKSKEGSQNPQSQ
Procedure, shortened: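 Reporter cells (HEK293T, ER-beta-UAS-bla) receive compounds or DMSO after a 6 hr pre-incubation. They then incubate 16 hr at 37C/5% CO2, and fluorescence from LiveBLAzer B/G substrate is measured after 2 hours at room temperature.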

[9] = target: Estrogen receptor beta (Homo sapiens) (UniProt Q92731); assay: qHTS assay to identify small molecule antagonists of the estrogen receptor beta (ER-beta) signaling pathway (AID 1259378; active means well fitted inhibition curve with a large enough effect in the signal ratio in the repeat runs, not every such curve was filed as active; the % refers to the signal ratio; further: on the % scale 0 is the no-effect control and ±100 the full control effect)
Procedure, shortened: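 Antagonist mode: compounds added to beta-lactamase reporter HEK293T ER-beta-UAS cells stimulated with E2 (1nM final), 16 hr at 37C. LiveBLAzer B/G FRET substrate, 2 hours room temperature, fluorescence read-out.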

[10] = qHTS assay to identify small molecule agonists of the androgen receptor (AR) signaling pathway in the presence of an antagonist - cell viability counter screen (AID 1259379);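 further: MDA-kb2 human breast cancer cells carrying an MMTV luciferase reporter; series mostly up to about 92 µM; on the % scale 0 is the no-effect control and ±100 the full control effect; nearly all actives have a fitted effect of over 25% in size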
Procedure, shortened: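 A CellTiter-Fluor read-out measured viability of MDA-kb2 reporter cells (MMTV promoter with AR and GR response elements). Treatment: nilutamide 3.0uM final with compounds at 15 concentrations, 16 hr, 37C, 0% CO2.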

[11] = qHTS assay to identify small molecule agonists of the estrogen receptor beta (ER-beta) signaling pathway - cell viability counter screen (AID 1259380); further: on the % scale 0 is the no-effect control and ±100 the full control effect; nearly all actives have a fitted effect of over 30% in size
Procedure, shortened: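 Cells used were ER-beta-UAS-bla HEK293T in medium with 2% charcoal-stripped FBS. They were treated for 16 hr at 37C. Viability came from CellTiter-Glo luminescence.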

[12] = qHTS assay to identify small molecule antagonists of the estrogen receptor beta (ER-beta) signaling pathway - cell viability counter screen (AID 1259382); further: series mostly up to about 92 µM; on the % scale 0 is the no-effect control and ±100 the full control effect; nearly all actives have a fitted effect of over 55% in size
Procedure, shortened: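 Agonist-stimulated (1nM E2) ER-beta-UAS-bla HEK293T cells are incubated with library compounds for 16 hr at 37C. Cell viability is then assessed in the reporter-assay wells by adding CellTiter-Glo and reading luminescence after 30 min.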

[13] = target: Estrogen receptor (Homo sapiens) (UniProt P03372); assay: qHTS assay to identify small molecule agonists of the estrogen receptor alpha (ER-alpha) signaling pathway in the presence of an antagonist (AID 1259383; calls by dose curve; further: top concentration of the series differs between compounds; on the % scale 0 is the no-effect control and ±100 the full control effect; nearly all actives have a fitted effect of over 15% in size)
Chain of Estrogen receptor (Homo sapiens) (P03372 whole entry, looked up): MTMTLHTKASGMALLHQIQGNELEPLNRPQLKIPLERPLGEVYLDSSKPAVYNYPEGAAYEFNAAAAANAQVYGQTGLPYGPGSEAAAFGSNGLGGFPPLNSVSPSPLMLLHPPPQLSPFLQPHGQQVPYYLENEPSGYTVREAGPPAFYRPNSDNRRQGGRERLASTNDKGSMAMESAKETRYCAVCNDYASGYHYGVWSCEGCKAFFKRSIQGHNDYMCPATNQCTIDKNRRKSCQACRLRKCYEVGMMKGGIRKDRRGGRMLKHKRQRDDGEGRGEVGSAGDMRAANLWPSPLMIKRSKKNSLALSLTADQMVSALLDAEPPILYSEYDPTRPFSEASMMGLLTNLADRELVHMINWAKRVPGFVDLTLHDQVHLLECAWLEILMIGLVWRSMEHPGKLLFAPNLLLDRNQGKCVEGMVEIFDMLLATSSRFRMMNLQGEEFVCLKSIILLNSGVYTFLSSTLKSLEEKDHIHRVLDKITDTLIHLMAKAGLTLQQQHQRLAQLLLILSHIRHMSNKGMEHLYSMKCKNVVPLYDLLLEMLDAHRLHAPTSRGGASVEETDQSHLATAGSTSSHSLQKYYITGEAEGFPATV
Procedure, shortened: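 Using VM7Luc4E2 cells seeded 24hr before treatment, antagonist ICI-182,780 (10.0nM final) was added, followed by compounds at 15 concentrations. Plates incubated 22hr; ONE-Glo luminescence quantified reporter activity.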

[14] = qHTS assay to identify small molecule agonists or antagonists of the thyroid stimulating hormone receptor (TSHR) signaling pathway - wild type cell line counter screen (AID 1259384; calls by dose curve; further: on the % scale 0 is the no-effect control and ±100 the full control effect)
Procedure, shortened: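 Counter screen in untransfected Hek293: compounds (15-point titration, triplicate) plus phosphodiesterase inhibitor Ro20-1724 added after 18 h plating; 30 min RT. Intracellular cAMP via competitive d2/cryptate immunoassay, 1 h incubation.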

[15] = target: Thyrotropin receptor (Homo sapiens) (UniProt P16473); assay: qHTS assay to identify small molecule antagonists of the thyroid stimulating hormone receptor (TSHR) signaling pathway (AID 1259385; calls by dose curve; further: on the % scale 0 is the no-effect control and ±100 the full control effect; nearly all actives have a fitted effect of over 20% in size)
Chain of Thyrotropin receptor (Homo sapiens) (P16473 whole entry, looked up): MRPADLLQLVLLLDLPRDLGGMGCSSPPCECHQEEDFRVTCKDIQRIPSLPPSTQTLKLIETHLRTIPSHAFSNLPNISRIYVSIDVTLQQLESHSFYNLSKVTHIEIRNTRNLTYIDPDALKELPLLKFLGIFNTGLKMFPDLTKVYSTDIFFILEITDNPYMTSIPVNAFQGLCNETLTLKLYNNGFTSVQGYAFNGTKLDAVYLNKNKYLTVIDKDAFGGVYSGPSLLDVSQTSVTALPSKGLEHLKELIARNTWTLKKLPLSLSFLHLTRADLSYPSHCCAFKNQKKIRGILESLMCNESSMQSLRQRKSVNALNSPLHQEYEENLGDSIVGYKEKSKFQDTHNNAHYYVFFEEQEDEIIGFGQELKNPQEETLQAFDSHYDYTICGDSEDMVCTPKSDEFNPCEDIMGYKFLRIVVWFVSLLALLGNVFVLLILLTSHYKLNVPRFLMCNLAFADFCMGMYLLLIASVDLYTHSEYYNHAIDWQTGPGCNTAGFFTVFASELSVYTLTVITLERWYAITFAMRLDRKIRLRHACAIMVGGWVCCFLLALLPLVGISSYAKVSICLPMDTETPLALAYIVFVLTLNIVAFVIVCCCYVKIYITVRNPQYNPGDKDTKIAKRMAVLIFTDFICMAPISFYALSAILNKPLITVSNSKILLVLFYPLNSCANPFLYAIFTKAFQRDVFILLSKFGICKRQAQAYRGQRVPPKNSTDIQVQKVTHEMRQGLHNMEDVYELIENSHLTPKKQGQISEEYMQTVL
Procedure, shortened: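 Antagonist mode: compound-treated TSHR-expressing HEK293 cells were stimulated with 1.5 ng/mL TSH (final) in presence of Ro20-1724 for 30 min at RT. HTRF cAMP detection after 1 h; each compound tested at 15 concentrations, triplicate.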

[16] = qHTS assay to identify small molecule HDAC inhibitors - cell viability counter screen (AID 1259365); further: series mostly up to about 92 µM; on the % scale 0 is the no-effect control and ±100 the full control effect; nearly all actives have a fitted effect of over 50% in size
Procedure, shortened: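 Measured quantity is CellTiter-Glo luminescence from wild-type HCT-116 cells after compound incubation of 2hr at 37C, 5% CO2; reagent developed 30min at room temperature.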

[17] = qHTS assay to identify small molecule phospholipidosis (PLD) inducers (AID 1259344; active means well fitted curve in the direction sought with a large enough effect; an effect the other way counts as inactive or inconclusive; further: on the % scale 0 is the no-effect control and ±100 the full control effect)
Procedure, shortened: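 Fluorescent phospholipid staining (LipidTOX Red) measured by automated microscopy in fixed HepG2 cells after 24 h treatment; nuclei counterstained with Hoechst 33342; amiodarone as reference inducer.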

[18] = target: Estrogen receptor (Homo sapiens) (UniProt P03372); assay: qHTS assay to identify small molecule antagonists of the estrogen receptor alpha (ER-alpha) signaling pathway using the BG1 cell line in the presence of 0.1 nM 17-beta-estradiol (AID 1259244); further: potency means the concentration at half of the fitted maximal effect; nearly all actives have a fitted effect of over 50% in size
Procedure, shortened: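 VM7Luc4E2; 4xERE-luciferase; 0.1 nM E2 final; 22 h co-incubation, 37C; ONE-Glo luminescence after 30 min at room temperature.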

CCN(CC)CCN1C(=O)CN=C(c2ccccc2F)c2cc(Cl)ccc21
inactive: Potency [1] | Potency [2] | Potency [3] | Potency [4] | Potency [5] | Potency [6] | Potency [7] | Potency [8] | Potency [9] | Potency [10] | Potency [11] | Potency [12] | Potency [13] | Potency [14] | Potency [15]

CC(=O)[O-].CC(=O)[O-].O.O.[Zn+2]
inactive: Potency [1] | Potency [2] | Potency [3] | Potency [16] | Potency [5] | Potency [6] | Potency [7] | Potency [10] | Potency [11] | Potency [12]

Cc1ccn2nc(S(=O)(=O)Nc3c(F)cccc3F)nc2n1
inactive: Potency [1] | Potency [2] | Potency [3] | Potency [4] | Potency [5] | Potency [6] | Potency [7] | Potency [8] | Potency [9] | Potency [10] | Potency [11] | Potency [12] | Potency [14] | Potency [15]

CC(=O)[O-].CC(=O)[O-].CC(=O)[O-].[Cr+3]
inactive: Potency [1] | Potency [2] | Potency [3] | Potency [16] | Potency [4] | Potency [6] | Potency [10] | Potency [11] | Potency [12]

CC(=O)[O-].CC(=O)[O-].CC(=O)[O-].[Sb+3]
inactive: activity change, negative = cytotoxicity [1] -1.06% [at 3.27 µM] | viability change, negative = cytotoxic [2] 2.35% [at 3.26 µM] | activity change, negative = cytotoxicity [16] -3.57% [at 3.27 µM] | viability change, negative = cytotoxic [4] 5.24% [at 3.27 µM] | viability change, negative = cytotoxic [5] 4.31% [at 3.27 µM] | activity change [6] 0.122% [at 3.27 µM, hits give high values] | activity change, negative = inhibition [7] 2.99% [at 3.27 µM] | activity change, negative = cytotoxicity [10] 3.2% [at 3.27 µM] | activity change, negative = cytotoxicity [11] 2.42% [at 3.32 µM] | activity change, negative = cytotoxicity [12] -1.85% [at 3.27 µM]

O=[N+]([O-])c1cccc2cccc([N+](=O)[O-])c12
inactive: Potency [1] | Potency [2] | Potency [3] | Potency [4] | Potency [5] | Potency [6] | Potency [8] | Potency [10] | Potency [11] | Potency [12]

CC(C)C(Nc1ccc(C(F)(F)F)cc1Cl)C(=O)OC(C#N)c1cccc(Oc2ccccc2)c1 (configuration not stated)
active: Potency [7] 43.6 µM
inactive: Potency [1] | Potency [2] | Potency [3] | Potency [16] | Potency [4] | Potency [5] | Potency [8] | Potency [9] | Potency [10] | Potency [11] | Potency [12] | Potency [13]

O=C(Nc1ccc(F)cc1F)c1cccnc1Oc1cccc(C(F)(F)F)c1
inactive: Potency [1] | Potency [2] | Potency [3] | Potency [16] | Potency [5] | Potency [6] | Potency [8] | Potency [9] | Potency [10] | Potency [11] | Potency [12] | Potency [14] | Potency [15]

O=C(N[C@@H]1N=C(c2ccccc2F)c2cccc3c2N(CC3)C1=O)c1cc2ccccc2[nH]1
inactive: Potency [2] | PLD induction [17] -5.27% [at 0.306 µM] | Potency [4] | Potency [5] | Potency [6] | Potency [7] | Potency [8] | Potency [9] | Potency [10] | Potency [11] | Potency [12] | Potency [14] | Potency [15]

O=S1(=O)OCC2C(CO1)C1(Cl)C(Cl)=C(Cl)C2(Cl)C1(Cl)Cl (configuration not stated)
active: Potency [18] 54.5 µM
inactive: Potency [1] | Potency [3] | Potency [16] | Potency [5] | Potency [6] | Potency [7] | Potency [12] | Potency [13] | Potency [14]
